The text below walks through data of PubChem BioAssay (NCATS).

“And” between values parts separate entries of the source, which are not always exact repeats. Identical values can stand only once. Records with an inconclusive call do not appear. Unmarked numbers belong to inactive results. The source made the active and inactive calls. The call rests on the fitted dose curve; in most records, active means well fitted cell-killing curve with a large enough effect; inconclusive means small, poorly fitted or top-dose-only effect; inactive means flat fitted curve, though single readings scatter. *1 amine or outer side, *2 acyl side, *3 side chain or, on linkers, in order; H or OH if unused. Where a SMILES comes first, the peptide text is derived from it. Bridges are numbered along the chain shown (N, C = ends). [ ]: non-standard residue; d: D form. The star is where a group is joined. ξ: configuration not given here. ΔAla(3-NHCONH2) = NC(=O)NC=C(N)C(=O)O; X2 = NC1=NCCC(C(N[*:1])C(=O)[*:2])N1; ξβ3hOrn = NCCCC(N)CC(=O)*; Dap = NC[CH](N)C(=O)O

The nature of the assay: Cellular viability qHTS for adrenocortical cancer (ACC) cell line NCI-H295R (AID 1963990). Further: nearly all actives have a fitted effect of over 60% in size.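 On activity change, negative = viability loss: 0% = DMSO only wells and -100% = full killing with cytotoxic reference compound.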 The conditions noted are these: CellTiter-Glo ATP luminescence, 48 h; series mostly up to 46.1 µM; activity change, negative = viability loss: at the top concentration. The gist of the method:
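CellTiter-Glo ATP luminescence, read 48 h after compound addition, measured viability of NCI-H295R adrenocortical cells grown serum-free with ITS. Final concentrations spanned up to 46 uM. Data normalized to DMSO and doxorubicin, fitted for IC50 and maximal response.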
With `NCCCC(N)CC(=O)NCC1NC(=O)C(CO)NC(=O)C(N)CNC(=O)C(C2CCN=C(N)N2)NC(=O)C(=CNC(N)=O)NC1=O` (stereo not drawn) (H-[Dap]S[Dap](ξβ3hOrn)[ΔAla(3-NHCONH2)][X2]; lactam 1-C; configuration not given here), the activity change, negative = viability loss was 3.92% [at 0.587 µM].

For `CC1(C)[C@@H](OC(=O)CCC(=O)O)CC[C@]2(C)[C@H]3C(=O)C=C4[C@@H]5C[C@@](C)(C(=O)O)CC[C@]5(C)CC[C@@]4(C)[C@]3(C)CC[C@@H]12`, the “activity change, negative = viability loss” value was -22.4%. Same read-out and setting: as for `NCCNCCNCCNCCN`, the figure is 1% [at 9.17 µM]; as for `CCCNC(C)C(=O)Nc1c(C)csc1C(=O)OC` (stereo not given), 0.804%. Same read-out and setting: for `CC(C)C(=O)c1c(C(C)C)nn2ccccc12` the value was 4.87%; for `O=C(O)CC(O)C(=O)O` (stereo not given), -2.5%; for `CC[C@@]1(c2ccccc2)NC(=O)N(C)C1=O`, 11.9%. On the same count and under the same terms, for `CC1(C)O[C@@H]2[C@@H](CO[C@@]3(COS(N)(=O)=O)OC(C)(C)O[C@@H]23)O1` the value was -14%. Turning to `CN1C(=O)CC(C)(c2ccccc2)C1=O` (stereo not given), the “activity change, negative = viability loss” value was -13.3%. With `CCOC(=O)[C@H](CCc1ccccc1)N[C@@H](C)C(=O)N1C(=O)N(C)C[C@H]1C(=O)O`, the “activity change, negative = viability loss” value is -9.15%. For the compound `COC(=O)c1cc(S(N)(=O)=O)ccc1OC`, the “activity change, negative = viability loss” value is -4.48%. Same read-out and setting: as for `NC(CSCC(=O)O)C(=O)O` (stereo not given), the figure is -1.39%; as for `CC(C(=O)O)c1cccc(Oc2ccccc2)c1` (stereo not given), 6.26%. With `CC(C)(C)NCC(O)COc1cccc2c1CCC(=O)N2` (stereo not given), the “activity change, negative = viability loss” value is 9.53%. Turning to `Cc1cc(NC(=O)C2=C(O)c3ccccc3S(=O)(=O)N2C)no1`, the “activity change, negative = viability loss” value was -21.5%.

On to `CCN[C@@H]1C[C@H](N)[C@@H](OC2OC(CN)=CCC2N)[C@H](O)[C@H]1O[C@H]1OC[C@](C)(O)[C@H](NC)[C@H]1O` (stereo not given in full), for which the activity change, negative = viability loss was -3.31% [at 0.587 µM]. With `O=C(O)/C=C\C(=O)O`, the “activity change, negative = viability loss” value was -19.1%. The same measure, in the same setting: for `CCOc1ccc(NC(=O)CC(C)O)cc1` (stereo not given) the value was -7.58%; for `CCS(=O)(=O)c1ccc(OC)c(C(=O)OC)c1`, -10.9%; for `C#CC(C)(CC)OC(=O)c1ccccc1C(=O)O` (stereo not given), 2.74%. Same read-out and setting: as for `CCCNC(=O)NS(=O)(=O)c1ccc(Cl)cc1`, the figure is -2.2%; as for `CN1Cc2cc(C(=O)N3CCC(C4CCNCC4)CC3)ccc2NC(CC(=O)O)C1=O` (stereo not given), -7.56%; as for `CCOC(=O)OC(C)OC1=C(C(=O)Nc2ccccn2)N(C)S(=O)(=O)c2ccccc21` (stereo not given), 1.56%. Same read-out and setting: for `O=C(Oc1ccccc1C(=O)O)c1ccccc1O` the value was 4.79%; for `Nc1c2c(nc3ccccc13)CCCC2O` (stereo not given), -21.2%. For the compound `OCC(O)CN1CCN(c2ccccc2)CC1` (stereo not given), the “activity change, negative = viability loss” value was -7.12%. The same measure, in the same setting: as for `[O-][n+]1cccc(CO)c1`, the figure is 2.78%.

With `CC(C)(C)NCC(O)COc1cccc2c1C[C@H](O)[C@H](O)C2` (stereo not given in full), the “activity change, negative = viability loss” value is -8.12%. Still for that read-out and setting: as for `O=c1[nH]c(=O)n([C@H]2CCCO2)cc1F`, the figure is -4.31%. On to `C[C@@]12C(=O)OC(=O)[C@]1(C)C1CCC2O1`, for which the Potency was 2.31 µM (active). On the same count and under the same terms, for `CC[C@H]1CN2CCc3cc(OC)c(OC)cc3[C@@H]2C[C@@H]1C[C@H]1NCCc2cc(OC)c(OC)cc21` the value was 146 nM (active) and 282 nM (active). As for `COc1ccc2c(c1)c1c3n2CCN(C)C3=NCC1`, the “activity change, negative = viability loss” value was 1.37%.

Regarding `CN1CCN(CC(=O)N2c3ccccc3C(=O)Nc3cccnc32)CC1`, the activity change, negative = viability loss was -2.51% [at 3.81 µM]. With `CNCc1ccc(C)c(NC(=O)c2ccc(Nc3nc(-c4ccccc4)c4ccccc4n3)cc2)c1`, the Potency was 6.31 µM (active). For `O=C(NCCN1CCOCC1)c1ccc(Cl)cc1`, the “activity change, negative = viability loss” value is -7.12%. For `O=C(O)[C@H](O)[C@@H](O)[C@H](O[C@@H]1O[C@H](CO)[C@H](O)[C@H](O)[C@H]1O)[C@H](O)CO`, the “activity change, negative = viability loss” value is -7.46%. As for `Cc1coc2ccccc2c1=O`, the “activity change, negative = viability loss” value is -5.31%. On the same count and under the same terms, as for `CCn1c(=O)c(-c2ccc(Cl)cc2Cl)cc2cnc(Nc3ccc(N4CCNCC4)c(F)c3)nc21`, the figure is -16.4%; as for `NC(N)=NCCC[C@H](N)C(=O)O`, -23.9% [at 3.81 µM]; as for `O=C(O)CCCC[P+](c1ccccc1)(c1ccccc1)c1ccccc1`, -16.1%.
